# Assay results: PubChem BioAssay (NCATS)
# Where “and” joins values, the source holds several entries; their conditions need not be identical. Equal values may be shown once. Inconclusive results are not listed. Calls of active or inactive are those of the source. Unless noted, calls follow the shape of the dose curve; as a rule, active = well fitted curve in the direction sought with a large enough effect; inconclusive = small, poorly fitted or top-dose-only effect, or another doubt; inactive = no such curve, though single readings can be large; an effect the other way counts as inactive or inconclusive.
# What was measured:
# [1] = qHTS assay for cell viability of HEK293 cells (AID 743288); details: ATP luminescence (CellTiter-Glo), 18 h, stronger effect = lower value; also: % is scaled to controls: 0 for no effect and ±100 for the full control effect; nearly all actives have a fitted effect of over 50% in size
# Outline: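 Readout is luciferase-coupled ATP content (CellTiter-Glo luminescence, 30 min room temperature) as a measure of metabolically competent cells. Parental HEK293 cells were plated 5 h or more before compound addition, then treated 18 h at 37 C.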
# [2] = qHTS assay for cell viability of the p53RE-bla HCT-116 cell line (AID 743292); details: p53RE-bla HCT-116 viability, ATP luminescence, 16 h; series mostly up to 95 µM; also: % is scaled to controls: 0 for no effect and ±100 for the full control effect; nearly all actives have a fitted effect of over 55% in size
# Outline: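 ATP-based luminescence, 16 h compound exposure at 37 C, p53RE-bla HCT-116 cells at 4,000/well.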
# [3] = qHTS profiling for inhibitors of Plasmodium falciparum (3D7) proliferation (AID 743322; call rule not given here;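 also: infected erythrocytes exposed to compound for 72 h before lysis; 100% = DMSO vehicle wells and 0% = 0.29 µM artemisinin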); details: P. falciparum 3D7 proliferation; at 28.7 µM (top of the series) unless noted
# Outline: (§1)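 Parasite DNA was quantified by SYBR Green I fluorescence (ex 485, em 535 nm) after overnight lysis in saponin/Triton buffer at room temperature. Cultures at 0.3% parasitemia and 2.5% hematocrit were first exposed to compound for 72 h at 37 C; signals were normalised to artemisinin (0.29 uM) and vehicle wells.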
# [4] = qHTS profiling for inhibitors of Plasmodium falciparum (DD2) proliferation (AID 743323; call rule not given here); details: lower = more inhibition; at 28.7 µM (top of the series) unless noted
# Outline: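 SYBR Green fluorescence (ex 485, em 535 nm) of lysed cultures gives parasite DNA content; wells normalized to artemisinin (0.29 uM) and DMSO controls. Infected red cells: 0.3% parasitemia, 2.5% hematocrit, 72 h, 37 C.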
# [5] = qHTS Assay for Identifying Gametocytocidal Compounds (AID 743244); also: potency is read from the fitted curve at half-maximal effect;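 as to max response: % is scaled to controls: 0 for no effect and ±100 for the full control effect; actives lower the fluorescent signal which means gametocytes are killed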; details: P. falciparum 3D7 stage III-V gametocytes, alamarBlue, 72 h; max response: stronger effect = lower value
# Outline: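 P. falciparum 3D7 stage III–V gametocytes (20,000 cells/well) were exposed to compounds for 72 h at 37 °C, 5% CO2. AlamarBlue was then added for 24 h; decreased resorufin fluorescence (Ex 525/Em 598 nm) indicated loss of viability.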
# [6] = biological target: T1, Hexokinase-4 (Homo sapiens) + Glucokinase regulatory protein (Homo sapiens) (UniProt P35557+Q14397); test: qHTS assay for inhibitors of recombinant human GCK-GKRP interaction: ADP-Glo assay (AID 743206); details: ADP-Glo luminescence, 60 min, 0% = vehicle-only wells with enzyme present; series mostly up to 76.9 µM;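 also: plate controls were DMSO plus enzyme for no effect and no enzyme for full effect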
# Outline: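 Pin-transferred compounds meet a 15 nM GST-GCK/15 nM FLAG-GKRP/2 uM S6P mix (dispense concentrations). ATP is then added to 0.4 mM final with 5 mM glucose, and the reaction runs 60 min at room temperature. ADP is quantified luminescently.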
# [7] = biological target: T1, Hexokinase-4 (Homo sapiens) + Glucokinase regulatory protein (Homo sapiens); test: qHTS assay for inhibitors of recombinant human GCK-GKRP interaction: HTRF assay (AID 743207); details: recombinant GCK-GKRP HTRF binding, 60 min, with sorbitol-6-phosphate; series mostly up to 57.5 µM;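 also: 0% = DMSO with GCK present and -100% = DMSO wells lacking GCK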
# Outline: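 After 60 min equilibration at room temperature with anti-FLAG XL665 and anti-GST antibodies, FRET ratio (665/615 nm, excitation 320 nm) was read. Proteins: GST-GCK and FLAG-GKRP, each 5 nM, plus 2 uM S6P, pH 7.1 buffer; GCK-free wells define minimum signal.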
# [8] = qHTS profiling of the MIPE4 collection as inhibitors of Plasmodium falciparum (3D7) proliferation (AID 743344; call rule not given here;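 also: scaled between DMSO vehicle wells and 0.29 µM artemisinin as full inhibition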); details: P. falciparum 3D7 in erythrocytes, SYBR Green DNA fluorescence, 72 h; at 28.5 µM (top of the series)
# Outline: as §1
# [9] = qHTS profiling of the MIPE4 collection as inhibitors of Plasmodium falciparum (DD2) proliferation (AID 743345; call rule not given here); details: P. falciparum Dd2 in erythrocytes, SYBR Green DNA, 72 h; at 28.5 µM (top of the series)
# Outline: as §1
# T1 sequence (P35557 whole entry, looked up): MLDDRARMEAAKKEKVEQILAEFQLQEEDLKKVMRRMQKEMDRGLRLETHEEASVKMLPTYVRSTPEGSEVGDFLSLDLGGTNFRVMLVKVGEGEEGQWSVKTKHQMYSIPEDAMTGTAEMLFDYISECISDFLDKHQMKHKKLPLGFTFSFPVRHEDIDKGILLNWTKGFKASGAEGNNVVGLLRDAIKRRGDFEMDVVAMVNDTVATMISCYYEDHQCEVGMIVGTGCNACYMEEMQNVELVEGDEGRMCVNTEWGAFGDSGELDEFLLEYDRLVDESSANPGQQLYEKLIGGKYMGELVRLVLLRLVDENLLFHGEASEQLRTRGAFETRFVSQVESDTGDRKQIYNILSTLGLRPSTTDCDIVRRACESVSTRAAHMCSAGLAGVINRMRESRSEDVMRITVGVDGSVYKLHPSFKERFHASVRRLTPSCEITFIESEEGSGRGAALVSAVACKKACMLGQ
# T1 sequence (Q14397 whole entry, looked up): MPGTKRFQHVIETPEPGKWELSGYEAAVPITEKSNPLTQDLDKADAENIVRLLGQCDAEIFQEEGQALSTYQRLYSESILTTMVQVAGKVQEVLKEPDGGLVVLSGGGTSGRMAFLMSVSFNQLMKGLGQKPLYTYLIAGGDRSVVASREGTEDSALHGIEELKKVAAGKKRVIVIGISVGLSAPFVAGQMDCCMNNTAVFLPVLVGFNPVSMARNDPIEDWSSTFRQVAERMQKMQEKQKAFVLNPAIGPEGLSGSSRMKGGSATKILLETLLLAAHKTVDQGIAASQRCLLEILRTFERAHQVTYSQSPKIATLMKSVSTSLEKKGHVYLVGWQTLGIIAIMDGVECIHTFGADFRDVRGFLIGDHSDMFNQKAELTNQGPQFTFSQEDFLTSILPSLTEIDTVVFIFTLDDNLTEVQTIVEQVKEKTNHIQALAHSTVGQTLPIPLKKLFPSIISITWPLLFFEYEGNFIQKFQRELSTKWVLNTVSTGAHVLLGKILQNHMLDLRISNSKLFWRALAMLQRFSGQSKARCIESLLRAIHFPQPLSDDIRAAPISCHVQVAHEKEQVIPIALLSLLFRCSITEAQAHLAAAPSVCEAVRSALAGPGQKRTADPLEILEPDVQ
compound,measurement,setting,value
NC(=O)c1ncn([C@@H]2O[C@H](CO)[C@@H](O)[C@H]2O)n1,max response,[1],-7.49% (inactive)
same,Potency,[2],inactive
CN(C)CC[C@@H](c1ccc(Cl)cc1)c1ccccn1,remaining parasite growth % (stronger effect = lower value),[3],85.4%
same,"activity, percent of control",[4],44.8%
O=Cc1ccccc1C=O,max response,[5],-3.58% (inactive)
CC1=C(/C=C/C(C)=C/C=C/C(C)=C/C(=O)O)C(C)(C)CCC1,outcome,[6],inactive
same,outcome,[7],inactive
same,max response,[5],12.7% (inactive) and 23.7% (inactive)
same,max response,[1],-2.27% (inactive) and -2.67% (inactive)
same,Potency,[2],inactive
CN(C)CCCN1c2ccccc2Sc2ccc(Cl)cc21,outcome,[6],inactive
same,outcome,[7],inactive
same,max response,[1],-23.7% (inactive)
same,Potency,[2],inactive
Cc1c(Cl)cccc1Nc1ccccc1C(=O)O,max response,[5],-7.91% (inactive)
CN(C)CCOC(C)(c1ccccc1)c1ccccn1 (configuration not stated),outcome,[6],inactive
same,outcome,[7],inactive
same,max response,[5],7.8% (inactive)
same,max response,[1],-4.19% (inactive)
same,Potency,[2],inactive
COc1ccc2cc1Oc1cc3c(cc1OC)CC[N+](C)(C)[C@H]3Cc1ccc(cc1)Oc1c(OC)c(OC)cc3c1[C@@H](C2)[N+](C)(C)CC3,max response,[5],-8.04% (inactive)
CCCCOc1cc(C(=O)OCCN(CC)CC)ccc1N,max response,[5],9.75% (inactive)
CC(CN1c2ccccc2Sc2ccccc21)N(C)C (configuration not stated),outcome,[6],inactive
same,outcome,[7],inactive
same,max response,[1],-10.5% (inactive)
C/C(=C(\CCOP(=O)(O)O)SC(=O)c1ccccc1)N(C=O)Cc1cnc(C)nc1N,max response,[5],7.95% (inactive)
CSc1ccc2c(c1)N(CCC1CCCCN1C)c1ccccc1S2 (configuration not stated),outcome,[6],inactive
same,outcome,[7],inactive
same,Potency,[5],2510 nM (active)
same,"parasite growth, % of DMSO control",[8],12.9%
same,"parasite growth remaining, % of DMSO control (lower = more inhibition)",[9],10.4%
N[C@@H](CSCCCO)C(=O)O,max response,[5],-2.32% (inactive)
